Assay [1] in a line: NCI Yeast Anticancer Drug Screen. Data for the rad50 strain (AID 155).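 Note: 0% = growth of vehicle-only cultures of the same strain.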 The settings on record: S. cerevisiae rad50 strain growth inhibition, active compounds read high. Put shortly: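 Inhibition values express reduced yeast growth in compound-treated cultures relative to vehicle-treated controls.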
A short description of assay [2]: NCI Yeast Anticancer Drug Screen. Data for the mec2-1 strain (AID 157). The note with it: S. cerevisiae mec2-1 strain, active compounds read high. Put shortly: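 Test agents were screened against the mec2-1 yeast strain, with defined DNA repair or cell cycle alteration. Growth was scored as inhibition against vehicle-only controls.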
The nature of assay [3]: NCI Yeast Anticancer Drug Screen. Data for the sgs1 mgt1 strain (AID 161).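 Note: 0% = growth of cultures given vehicle only.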 The settings on record: S. cerevisiae sgs1 mgt1 strain, active compounds read high. Put shortly: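 Test agents were incubated with a DNA-repair-mutant yeast strain. Growth was then read and compared against vehicle-treated controls.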
Assay [4] is described as follows: NCI Yeast Anticancer Drug Screen. Data for the cln2 rad14 strain (AID 165).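 Note: 0% = growth equal to vehicle treated cultures.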 The settings on record: S. cerevisiae cln2 rad14 strain, active compounds read high. In outline:
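Growth of compound-exposed yeast (cln2 rad14 genotype) measured and expressed as inhibition relative to vehicle.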

A short description of assay [5]: NCI Yeast Anticancer Drug Screen. Data for the bub3 strain (AID 167). The settings on record: S. cerevisiae bub3 mutant strain, active compounds read high. In outline: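 Steps: expose the mutant yeast strain to compound; grow alongside vehicle-treated cultures; measure growth; express inhibition against the vehicle cultures.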
The nature of assay [6]: NCI Yeast Anticancer Drug Screen. Data for the mlh1 rad18 strain (AID 175). The settings on record: S. cerevisiae mlh1 rad18 strain growth inhibition, active compounds read high. Put shortly:
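In this whole-cell yeast screen, a strain with altered DNA damage repair is challenged with compound, and its growth is measured against matched vehicle-treated controls.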

Where [7] appears, read: at 5.0 µM (retest, dose inferred, filed as 0.5).
The mark [8] stands for this setting: at 50.0 µM (retest, dose inferred, filed as 5.0).

This is part of a sample that, as a whole, favours compounds with a hit. Of some 79,000 tested, about 15% had one in any assay. Values without a mark were called inactive. The source made the active and inactive calls. Cut-off read from the data, not from the text of the source: active = growth inhibition above about 70%; inactive = the rest.

With `CC1(C)C[C@H]2C=C(C=O)[C@]34C[C@]3(C(=O)OC4O)[C@H]2C1` (stereo not given in full), the growth inhibition in assay [1] (setting [7]) is 94% (active); in assay [1] (setting [8]), 99% (active); in assay [1] (at 50.0 µM), 92.5% (active); in assay [2] (setting [7]), 98% (active); in assay [2] (setting [8]) it was 100% (active); in assay [2] (at 50.0 µM), 93.6% (active). The growth inhibition in assay [3] (setting [7]) is 98% (active); in assay [3] (setting [8]), 100% (active); in assay [3] (at 50.0 µM), 93.2% (active); in assay [4] (setting [7]) it was 84% (active); in assay [4] (setting [8]), 99% (active); in assay [4] (at 50.0 µM) it was 92.3% (active). The growth inhibition in assay [5] (setting [7]) is 97% (active); in assay [5] (setting [8]), 100% (active); in assay [5] (at 50.0 µM), 92.3% (active); in assay [6] (setting [7]) it was 96% (active); in assay [6] (setting [8]), 97% (active); in assay [6] (at 50.0 µM), 90.7% (active).
For the compound `C/C(=N/NC(=S)Nc1cccc(Cl)c1)c1ccccn1`, the growth inhibition in assay [1] (setting [7]) is 78% (active); in assay [1] (setting [8]), 97% (active); in assay [1] (at 50.0 µM), 79% (active); in assay [2] (setting [7]) it was 91% (active); in assay [2] (setting [8]) it was 97% (active); in assay [2] (at 50.0 µM), 86.7% (active). Also, the growth inhibition in assay [3] (setting [7]) was 85% (active); in assay [3] (setting [8]), 97% (active); in assay [3] (at 50.0 µM), 87% (active); in assay [4] (setting [7]) it was 81% (active); in assay [4] (setting [8]), 96% (active); in assay [4] (at 50.0 µM), 88.2% (active). For the same compound, the growth inhibition in assay [5] (setting [7]) was 82% (active); in assay [5] (setting [8]), 96% (active); in assay [5] (at 50.0 µM) it was 90% (active); in assay [6] (setting [7]), 91% (active); in assay [6] (setting [8]), 97% (active); in assay [6] (at 50.0 µM), 90.1% (active).
In the case of `Oc1ccc(O)c(C2CCCCC2)c1`, the growth inhibition in assay [1] (setting [7]) is 30%; in assay [1] (setting [8]), 94% (active); in assay [1] (at 50.0 µM), 96.7% (active); in assay [2] (setting [7]), 62%; in assay [2] (setting [8]) it was 99% (active); in assay [2] (at 50.0 µM) it was 89.7% (active). Besides, the growth inhibition in assay [3] (setting [7]) was 46%; in assay [3] (setting [8]) it was 99% (active); in assay [3] (at 50.0 µM), 78.2% (active); in assay [4] (setting [7]) it was 46%; in assay [4] (setting [8]), 94% (active); in assay [4] (at 50.0 µM), 50.4%. For the same compound, the growth inhibition is 51% in assay [5] (setting [7]); 99% (active) in assay [5] (setting [8]); 89% (active) in assay [5] (at 50.0 µM); 83% (active) in assay [6] (setting [7]); 99% (active) in assay [6] (setting [8]); 94.8% (active) in assay [6] (at 50.0 µM).
Turning to `Cc1cc(N(CCOS(C)(=O)=O)CCOS(C)(=O)=O)ccc1C=Nc1ccccc1C(=O)O`, the growth inhibition in assay [1] (setting [7]) was 7%; in assay [1] (setting [8]), 76% (active); in assay [1] (at 50.0 µM), 83.5% (active); in assay [2] (setting [7]), 15%; in assay [2] (setting [8]), 66%; in assay [2] (at 50.0 µM) it was 74.3% (active). Further, the growth inhibition in assay [3] (setting [7]) is 4%; in assay [3] (setting [8]), 62%; in assay [3] (at 50.0 µM), 79.8% (active); in assay [4] (setting [7]) it was 4%; in assay [4] (setting [8]), 57%; in assay [4] (at 50.0 µM), 68.2%. In addition, the growth inhibition in assay [5] (setting [7]) was -2%; in assay [5] (setting [8]), 31%; in assay [5] (at 50.0 µM), 38.5%; in assay [6] (setting [7]) it was 28%; in assay [6] (setting [8]) it was 91% (active); in assay [6] (at 50.0 µM) it was 95.1% (active).
In the case of `CN(NS(=O)(=O)c1cccc([N+](=O)[O-])c1)c1ccccc1`, the growth inhibition in assay [1] (setting [7]) was -2%; in assay [1] (setting [8]), 19%; in assay [1] (at 50.0 µM), 98.7% (active); in assay [2] (setting [7]), 9%; in assay [2] (setting [8]) it was 6%; in assay [2] (at 50.0 µM) it was 98.2% (active). The growth inhibition was -2% in assay [3] (setting [7]); 6% in assay [3] (setting [8]); 96.5% (active) in assay [3] (at 50.0 µM); 5% in assay [4] (setting [7]); 16% in assay [4] (setting [8]); 95.5% (active) in assay [4] (at 50.0 µM). Further, the growth inhibition was 0% in assay [5] (setting [7]); 39% in assay [5] (setting [8]); 98.8% (active) in assay [5] (at 50.0 µM); -10% in assay [6] (setting [7]); 41% in assay [6] (setting [8]); 98.8% (active) in assay [6] (at 50.0 µM).
As for `Clc1ccc(/C=N/Nc2c3ccccc3nc3ccccc23)c(Cl)c1`, the growth inhibition in assay [1] (setting [7]) was -6%; in assay [1] (setting [8]) it was 84% (active); in assay [1] (at 50.0 µM), 86.4% (active); in assay [2] (setting [7]), -11%; in assay [2] (setting [8]) it was 87% (active); in assay [2] (at 50.0 µM), 46%. The growth inhibition was -5% in assay [3] (setting [7]); 83% (active) in assay [3] (setting [8]); 87.8% (active) in assay [3] (at 50.0 µM); -47% in assay [4] (setting [7]); 64% in assay [4] (setting [8]); 28.5% in assay [4] (at 50.0 µM). Also, the growth inhibition is -12% in assay [5] (setting [7]); 92% (active) in assay [5] (setting [8]); 60.4% in assay [5] (at 50.0 µM); 0% in assay [6] (setting [7]); 87% (active) in assay [6] (setting [8]); 85.4% (active) in assay [6] (at 50.0 µM).
On to `Cc1cccc2c(CC(=O)O)cccc12`, for which the growth inhibition in assay [1] (setting [7]) is -5%; in assay [1] (setting [8]), 78% (active); in assay [1] (at 50.0 µM), 78.7% (active); in assay [2] (setting [7]) it was 7%; in assay [2] (setting [8]), 82% (active); in assay [2] (at 50.0 µM), 77.7% (active). The growth inhibition in assay [3] (setting [7]) was 1%; in assay [3] (setting [8]), 81% (active); in assay [3] (at 50.0 µM), 52.5%; in assay [4] (setting [7]), 19%; in assay [4] (setting [8]), 61%; in assay [4] (at 50.0 µM), 71.8% (active). The growth inhibition in assay [5] (setting [7]) is -1%; in assay [5] (setting [8]), 95% (active); in assay [5] (at 50.0 µM), 75% (active); in assay [6] (setting [7]), 4%; in assay [6] (setting [8]) it was 88% (active); in assay [6] (at 50.0 µM), 78.5% (active).
As for `OC(CBr)c1cc(-c2ccccc2)nc2ccccc12` (stereo not given), the growth inhibition is -3% in assay [1] (setting [7]); 98% (active) in assay [1] (setting [8]); -5.25% in assay [1] (at 50.0 µM); -2% in assay [2] (setting [7]); 96% (active) in assay [2] (setting [8]); 18.1% in assay [2] (at 50.0 µM). In addition, the growth inhibition is -3% in assay [3] (setting [7]); 97% (active) in assay [3] (setting [8]); 41.8% in assay [3] (at 50.0 µM); -17% in assay [4] (setting [7]); 93% (active) in assay [4] (setting [8]); -24.7% in assay [4] (at 50.0 µM). Also, the growth inhibition in assay [5] (setting [7]) is 1%; in assay [5] (setting [8]) it was 99% (active); in assay [5] (at 50.0 µM), 69.3%; in assay [6] (setting [7]), -3%; in assay [6] (setting [8]) it was 97% (active); in assay [6] (at 50.0 µM), 28.2%.
Take `CCCCCCCCCC1OCC(C)O1` (stereo not given): the growth inhibition in assay [1] (setting [7]) was 3%; in assay [1] (setting [8]) it was 30%; in assay [1] (at 50.0 µM), 53%; in assay [2] (setting [7]), 3%; in assay [2] (setting [8]) it was 30%; in assay [2] (at 50.0 µM), 44.6%. For the same compound, the growth inhibition was -2% in assay [3] (setting [7]); 38% in assay [3] (setting [8]); 73.2% (active) in assay [3] (at 50.0 µM); 6% in assay [4] (setting [7]); 17% in assay [4] (setting [8]); 4% in assay [4] (at 50.0 µM). In addition, the growth inhibition in assay [5] (setting [7]) is 7%; in assay [5] (setting [8]) it was 36%; in assay [5] (at 50.0 µM) it was 7.7%; in assay [6] (setting [7]) it was 4%; in assay [6] (setting [8]), 62%; in assay [6] (at 50.0 µM), 61.2%.
On to `O=C(c1ccccc1)c1ccc2c(c1Cl)C(=O)c1ccccc1C2=O`, for which the growth inhibition is -6% in assay [1] (setting [7]); -1% in assay [1] (setting [8]); 43% in assay [1] (at 50.0 µM); -3% in assay [2] (setting [7]); -7% in assay [2] (setting [8]); 43.8% in assay [2] (at 50.0 µM). For the same compound, the growth inhibition in assay [3] (setting [7]) is 0%; in assay [3] (setting [8]), 0%; in assay [3] (at 50.0 µM), 63.8%; in assay [4] (setting [7]), 14%; in assay [4] (setting [8]), -16%; in assay [4] (at 50.0 µM), 4%. Also, the growth inhibition in assay [5] (setting [7]) was -8%; in assay [5] (setting [8]) it was -11%; in assay [5] (at 50.0 µM) it was 80.5% (active); in assay [6] (setting [7]) it was 1%; in assay [6] (setting [8]), 0%; in assay [6] (at 50.0 µM), 65.2%.
